Structures are written as SMILES. Several values for one entry are separate records, joined by “and”; a condition that tells them apart may be missing. Identical values can stand only once. About 83,000 compounds went through this panel and 20% of them were active in at least one assay; those are over-represented in the sample as a whole.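 96-well plates, one dose, 48 hours. Percent growth reported; active if below 10.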 Activity calls are given as the source filed them.

For the test, the system named is IGROV1 ovarian. Put plainly: NCI-60 one-dose screen, 48 h (100 = growth as untreated, 0 = no growth, -100 = all killed). The following applies: 10 µM unless noted.
In the case of `COc1cc(/C=C/C(C)=O)ccc1O`, the growth was 101% (inactive) and 119% (inactive).
Next, `CC(C)(C)CC(C)(C)c1ccc(OCCSC(=N)N)cc1`: 77.1% (inactive); `COc1ccc(N=N/N=c2\sc3cc(OC)ccc3n2C)cc1`: 91.7% (inactive); `O=C(Oc1cccc2cccnc12)c1ccccc1`: 113% (inactive).
The same measure for `S=C(NCCNC(=S)[S][Sn]([c]1ccccc1)([c]1ccccc1)[c]1ccccc1)[S][Sn]([c]1ccccc1)([c]1ccccc1)[c]1ccccc1`: -84.8% (active).
Next, `C[N+](C)=c1ccc2nc3c(cc(NCCCNc4cc5oc6cc(=[N+](C)C)ccc-6nc5c5ccccc45)c4ccccc43)oc-2c1`: 19.1% (inactive); `C[n+]1c(/C=C/c2ccc([N+](=O)[O-])cc2)ccc2ccccc21`: 104% (inactive).
Take `CCC(CCCN(CC)CCc1ccccc1)OC(=O)c1cc(OC)c(OC)c(OC)c1` (stereo not given): the growth was 78.1% (inactive).
As to `O=C(/C=C\c1ccccc1)N1c2ccccc2CC1c1c[nH]c2ccccc12` (stereo not given), the growth was 47.3% (inactive).
Next, `OC(CNc1ccnc2cc(Cl)ccc12)CNc1ccnc2cc(Cl)ccc12`: 87.6% (inactive); `COC(=O)c1nc(=S)[nH]c(C(=O)OC)c1C(=O)c1ccccn1`: 24.5% (inactive).
As to `Cc1ccc(N=C=C(c2ccccc2)c2ccccc2)cc1`, the growth is 57.2% (inactive).
The same measure for `NC(=S)N/N=C/c1ccc(Cl)s1`: 106% (inactive); for `O=[N+]([O-])c1ccc2c(N=Nc3ccc4ccccc4c3O)c(O)cc(S(=O)(=O)O)c2c1`: 61.7% (inactive); for `CC(=Nc1ccc(N(C)C)cc1)c1ccccc1`: 58.8% (inactive).

The values are drawn from PubChem BioAssay (NCI).
